For 90 compounds, binding response (% of DMSO) results are on record in PubChem BioAssay AID588466 (NMMLSC, 2011).

Values joined by “and” are separate entries in the source; they are usually repeats but may differ in a detail not shown here. Equal entries are not always repeated. The whole screen tested about 2,100 compounds, of which about 30 (1%) were called active. Not all results are given here. Values without a mark were called inactive.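 The calls were made as follows: active = compounds whose mean binding response over two repeats is below 75% of the DMSO control; inactive = the rest.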

The target in this assay is Desmoglein-3 (Homo sapiens) (UniProt P32926). Kind of assay: blockers of pemphigus antibody–desmoglein-3 interaction – biochemical, cherry pick 1, bead-based, flow cytometry, confirmation (AID 588466).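 Also: 100% = 2% DMSO vehicle and 0% = excess soluble DSG3 blocking control.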 The following applies: Protein G beads with DSG3, scFv-GFP binding, at 10 µM, hits give low values. (A flow cytometer gives signals particle by particle.)
Chain of Desmoglein-3 (Homo sapiens) (P32926 whole entry, looked up): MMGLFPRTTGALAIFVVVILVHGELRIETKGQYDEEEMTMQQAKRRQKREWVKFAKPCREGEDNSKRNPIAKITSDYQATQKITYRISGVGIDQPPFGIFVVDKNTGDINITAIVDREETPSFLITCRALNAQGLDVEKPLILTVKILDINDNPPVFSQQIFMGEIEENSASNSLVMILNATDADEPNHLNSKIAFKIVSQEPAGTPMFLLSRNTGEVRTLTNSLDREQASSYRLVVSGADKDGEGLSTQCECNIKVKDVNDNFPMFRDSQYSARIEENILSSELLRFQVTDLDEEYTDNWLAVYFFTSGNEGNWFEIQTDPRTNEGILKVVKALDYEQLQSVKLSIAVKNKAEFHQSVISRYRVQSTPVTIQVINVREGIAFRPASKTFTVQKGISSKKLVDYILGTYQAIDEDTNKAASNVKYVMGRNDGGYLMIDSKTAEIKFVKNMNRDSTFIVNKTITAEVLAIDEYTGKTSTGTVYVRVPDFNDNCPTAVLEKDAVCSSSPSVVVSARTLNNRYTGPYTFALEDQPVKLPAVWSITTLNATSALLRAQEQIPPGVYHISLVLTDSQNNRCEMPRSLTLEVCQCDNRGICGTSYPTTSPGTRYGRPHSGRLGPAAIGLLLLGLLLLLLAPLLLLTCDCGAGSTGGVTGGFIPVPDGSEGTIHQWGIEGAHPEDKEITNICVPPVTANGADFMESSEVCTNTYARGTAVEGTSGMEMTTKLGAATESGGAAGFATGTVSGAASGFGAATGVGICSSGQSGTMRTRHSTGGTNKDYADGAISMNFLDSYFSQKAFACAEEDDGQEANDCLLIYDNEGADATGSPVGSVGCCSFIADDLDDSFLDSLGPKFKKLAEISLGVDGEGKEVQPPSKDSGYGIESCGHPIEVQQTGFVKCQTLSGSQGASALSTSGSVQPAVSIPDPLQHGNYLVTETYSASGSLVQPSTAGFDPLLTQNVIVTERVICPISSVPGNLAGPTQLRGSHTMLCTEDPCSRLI
For the compound `COc1ccc(-c2nc(C#N)c(NCc3ccccc3Cl)o2)cc1`, the binding response (% of DMSO) was 89.4%.
In the case of `CC(=O)c1ccc(OCC(O)CN2CC(C)OC(C)C2)cc1` (stereo not given), the binding response (% of DMSO) was 104%.
With `Clc1ccc(-[n+]2c(-c3cccc(Br)c3)[nH]c3nc4ccccc4nc32)cc1` the figure was 90.4%.
For the compound `Cc1cnc(C(=O)N2CCN(S(=O)(=O)c3cc(C(F)(F)F)cc(C(F)(F)F)c3)CC2)cn1`, the binding response (% of DMSO) is 110%.
Regarding `CC(=O)c1ccc(NC(=O)Cn2cnc(S(=O)(=O)N3CCC(C)CC3)c2)cc1`, the binding response (% of DMSO) is 98.2%.
Consider `CCc1ccc(Cn2nnc(C(=O)Nc3ccc(OC)cc3OC)c2N)cc1`, for which the binding response (% of DMSO) was 96.2%.
As for `COc1ccc(Oc2nnc(-c3ccccc3)cc2C#N)cc1`, the binding response (% of DMSO) is 94.9%.
With `CC(=O)c1ccc(NC(=O)Cn2cnc(S(=O)(=O)N3CCc4ccccc43)c2)cc1` the figure was 94.8%; with `O=C(Nc1nc(-c2ccccc2)c(-c2ccccc2)s1)c1ccc(S(=O)(=O)N2CCCCC2)cc1`, 96.3%.
Consider `COc1ccc(C(=O)NCc2nnc(SCC(=O)N3CCc4ccccc43)n2C2CCCCC2)cc1`, for which the binding response (% of DMSO) was 91%.
With `O=C(NCc1ccccc1)C1CCN(S(=O)(=O)c2cccc3cccnc23)CC1` the figure was 109% and 103%; with `CCOc1ccc(-n2nc3ccc(NC(=O)c4ccc5c(c4)OCCO5)cc3n2)cc1`, 85.4%; with `COC(=O)c1ccc(NC(=O)COc2ccc3c(c2)OCO3)cc1`, 102%.
`Cc1nc(N)sc1-c1csc(Nc2ncccn2)n1`: the binding response (% of DMSO) is 95.9%.
Take `COc1ccc2cc(C(=O)COC(=O)COc3ccc4c(C)cc(=O)oc4c3)ccc2c1`: the binding response (% of DMSO) is 91.2%.
Regarding `CCOC(=O)CSc1nc2sc(C)c(C)c2c(=O)n1N`, the binding response (% of DMSO) was 104%.
As for `COc1ccc(CN(CCN(C)C)Cc2ccccc2)c(OC)c1`, the binding response (% of DMSO) is 101%.
Take `CCCN(CCC)CCNC(=O)Cn1cnc2sc(C)c(S(=O)(=O)N3CCOCC3)c2c1=O`: the binding response (% of DMSO) is 99.3%.
In the case of `COc1ccc(Cl)c(NC(=O)NCCN2CCN(c3ccccc3)CC2)c1` it was 67.9% (active); in that of `CC1CC(C)CN(c2ncc3c(n2)CC(c2ccccc2)CC3=O)C1` (stereo not given), 99%.
For the compound `Cc1ccc(NC(=O)COc2ccc3c(c2)OCO3)c(C)c1`, the binding response (% of DMSO) is 103%.
Take `CCc1cc2cc3c(cc2nc1SCC(=O)Nc1cc(C)on1)OCO3`: the binding response (% of DMSO) is 103%.
On to `CN(Cc1cc2ccccc2[nH]c1=O)S(C)(=O)=O`, for which the binding response (% of DMSO) is 100%.
With `Cc1ccc(NC(=O)Cc2ccc([N+](=O)[O-])cc2)c(Br)c1` the figure was 95.5%.
As to `Cc1cc(C)n2c(SCC(=O)N3CCN(S(=O)(=O)c4ccc(Cl)cc4)CC3)nnc2n1`, the binding response (% of DMSO) was 92.2%.
As for `CCOC(=O)C1=C(O)/C(=C/c2ccc(-c3ccccc3C(=O)O)o2)SC1=Nc1ccc(C)cc1`, the binding response (% of DMSO) is 108%.
With `Clc1ccc(-n2ncc3c(NCc4cccnc4)ncnc32)cc1Cl` the figure was 91.8%.
For the compound `CCN(CC)CCn1c2c(c(SCC(=O)Nc3ccc(C)c(F)c3)nc1=O)CCC2`, the binding response (% of DMSO) is 103%.
As for `CN1CCN(Cc2nc3ccccc3c(=O)n2Cc2nc(-c3ccc([N+](=O)[O-])cc3)cs2)CC1`, the binding response (% of DMSO) was 103%.
With `CC(=O)c1cccc(N(C(=O)CNC(=O)c2cccs2)C(C(=O)NCC2CCCO2)c2ccccc2)c1` (stereo not given) the figure was 102%.
As to `O=c1c2nnn(Cc3ccc(Cl)cc3)c2ncn1Cc1ccc(F)cc1`, the binding response (% of DMSO) was 93.7%.
`CCOc1ccc2nc(NC(=O)c3ccc(S(=O)(=O)N4CCOCC4)cc3)sc2c1`: the binding response (% of DMSO) was 77.7%.
Regarding `COc1ccc(NC(=O)c2cc(-c3ccc(C)o3)nc3ccccc23)cc1OC`, the binding response (% of DMSO) was 103%.
Turning to `O=S(=O)(NCCOc1ccccc1F)c1ccc(Cl)cc1F`, the binding response (% of DMSO) was 102%.
For the compound `COc1ccc(C)cc1NS(=O)(=O)c1ccc2c(c1)CCN2C(C)=O`, the binding response (% of DMSO) was 99.4%.
For `COc1ccc(-c2csc(NC(=O)c3cc(C)on3)c2C#N)cc1OC`, the binding response (% of DMSO) is 97.8%.
In the case of `CSc1nc(C2CC2)cc(-c2cccs2)c1C#N` it was 94.5%.
On to `COc1ccc(CNC(=O)c2ccc(Cl)c(NC3=NC4CS(=O)(=O)CC4S3)c2)cc1` (stereo not given), for which the binding response (% of DMSO) was 104%.
`Cc1ccc(C)n1NC(=O)c1cccs1`: the binding response (% of DMSO) was 91.4%.
Consider `Nc1cccc(C(=O)c2ccccc2C(=O)O)c1`, for which the binding response (% of DMSO) was 98.2%.
`COc1ccc(-n2c(SCC(=O)O)nc3sc4c(c3c2=O)CCCC4)cc1`: the binding response (% of DMSO) is 103%.
`Cc1cc2ccccc2n1CCNC(=O)c1ccc(S(=O)(=O)N2CCCCC2)cc1`: the binding response (% of DMSO) is 94.7%.
On to `C=CCn1c(O)c(C2=c3ccccc3=NC2=O)s/c1=N/c1nccs1`, for which the binding response (% of DMSO) is 71.7%.
Turning to `CCOC(=O)c1c(-c2ccccc2)c[nH]c1C`, the binding response (% of DMSO) is 97.4%.
As to `COc1ccc(NC(=O)NN2CCN(C)CC2)c(OC)c1`, the binding response (% of DMSO) was 99.8%.
For `O=C(Nc1ccc(N2CCN(C(=O)c3ccccc3)CC2)cc1)c1cc2ccccc2o1`, the binding response (% of DMSO) is 93.8%.
Regarding `CCn1cc(C(=O)NCc2cccnc2)c(=O)c2cc(F)c(N3CCN(C(=O)c4ccco4)CC3)cc21`, the binding response (% of DMSO) is 105%.
Regarding `COc1ccc(CC(=O)Nc2cccc(C(=O)NN3C(=O)c4ccccc4C3=O)c2C)cc1`, the binding response (% of DMSO) is 102%.
As to `Cc1ccsc1-c1nc(-c2ccccc2)c(-c2ccccc2)[nH]1`, the binding response (% of DMSO) is 77.9%.
Take `COc1ccc(C(=O)NCc2ccc(C)cc2)cc1S(=O)(=O)N1CCCC1`: the binding response (% of DMSO) is 105%.
With `COc1ccc(NC(=O)CCCC(=O)c2ccccc2)cc1` the figure was 103%; with `CSc1ccccc1OCc1cc(C(=O)N2CCN(Cc3nccn3C)CC2)no1`, 106%.
Turning to `CNC(=O)CN1C(=O)NC(c2ccccc2)(c2ccccc2)C1=O`, the binding response (% of DMSO) was 100%.
With `CCOC(=O)N1CCC(NC(=O)c2cc3c(-c4ccc(Cl)cc4)nn(C)c3s2)CC1`, the binding response (% of DMSO) was 95.6%.
Turning to `O=C(NCCCN1CCOCC1)c1cc(-c2cccc(Br)c2)nc2ccccc12`, the binding response (% of DMSO) was 102%.
Take `COc1ccc(CNC(=O)C(C)n2nc(C)c3c(C)n(-c4ccccc4)nc3c2=O)c(OC)c1` (stereo not given): the binding response (% of DMSO) is 95.7%.
In the case of `Cc1ccc(-n2nc3c(c2NC(=O)c2ccc(Br)o2)CSC3)c(C)c1` it was 95.6%; in that of `O=C(c1cnn(-c2nc3ccccc3s2)c1)c1ccccc1O`, 102%; in that of `S=C(NCCCN1CCOCC1)N1CCN(c2cccc(Cl)c2)CC1`, 100%.
Turning to `COc1ccc(-c2cc(NC(=O)c3cncn3-c3ccccc3)ccc2OC)cc1`, the binding response (% of DMSO) was 107%.
Consider `O=C(O)c1ccc(-c2ccc(/C=C3\NC(=O)N(Cc4ccc(Cl)cc4)C3=O)o2)cc1Cl`, for which the binding response (% of DMSO) was 103%.
With `CC(=O)c1c(C)[nH]c(C(=O)NCc2ccc(Cl)cc2)c1C` the figure was 105%; with `CCN1CCN(c2ccc(S(=O)(=O)N3CCOCC3)cc2NC(=O)CCSC)CC1`, 105%; with `CCOc1ccc(/C(O)=C2/C(=O)C(=O)N(c3cc(C)on3)C2c2ccc(C(=O)OC)cc2)cc1` (stereo not given), 98.1%.
Regarding `O=C(CNC(=O)c1ccc(Br)cc1)N=Nc1c(O)[nH]c2ccc([N+](=O)[O-])cc12`, the binding response (% of DMSO) is 100%.
With `CSc1nc2ccc(NC(=O)c3cccs3)cc2s1` the figure was 102%; with `CCOc1ccc(NC(=O)c2nc(SCC)ncc2Cl)cc1`, 101%; with `COCC(C)n1c(C)cc(C(=O)COC(=O)c2nn(C)c(=O)c3ccccc23)c1C` (stereo not given), 98.2%.
For the compound `Cc1nc(SCc2nc3c([N+](=O)[O-])cccc3[nH]2)c2oc3ccccc3c2n1`, the binding response (% of DMSO) is 108%.
`CCCCSc1nnc(-c2ccc(NC(=O)CCc3ccccc3)cc2)n1C`: the binding response (% of DMSO) is 104%.
As for `COc1cc(CN2CCC(n3nccc3NC(=O)C3CC3)CC2)cc(OC)c1`, the binding response (% of DMSO) is 104%.
`Cc1cnc(NS(=O)(=O)c2ccccc2)c(C)n1`: the binding response (% of DMSO) is 98.8%.
`Cc1ccc(NS(=O)(=O)c2c(C)[nH]c(C)c2C(=O)N2CCCCC2)c(Br)c1`: the binding response (% of DMSO) is 101%.
For the compound `CCCCN(CCCC)C(=O)c1cc(Cl)ccc1[N+](=O)[O-]`, the binding response (% of DMSO) was 98.8%.
On to `COC(=O)c1oc2ccc(Cl)cc2c1NC(C)=O`, for which the binding response (% of DMSO) was 100%.
Consider `O=C(CN1CCN(S(=O)(=O)c2ccccc2)CC1)Nc1cccc(C(F)(F)F)c1`, for which the binding response (% of DMSO) is 110%.
For `CCOC(=O)N1CCC(n2c(SCC(=O)c3ccccc3)nc3ccsc3c2=O)CC1`, the binding response (% of DMSO) was 93.2%.
Consider `CCc1nnc(NC(=O)CCC(=O)NCc2ccccc2Cl)s1`, for which the binding response (% of DMSO) is 97.5%.
For the compound `CN(c1ccccc1)S(=O)(=O)c1cccc(NC(=O)C2=NNC(=O)CC2)c1`, the binding response (% of DMSO) was 98.4%.
Turning to `COc1cccc(C(=O)NCCn2ccc3ccccc32)c1`, the binding response (% of DMSO) was 112%.
Turning to `Cc1ccc(NC(=O)CN2C(=O)NC(Cc3c[nH]c4ccccc34)C2=O)cc1S(=O)(=O)N1CCCCC1` (stereo not given), the binding response (% of DMSO) is 102%.
With `FC(F)(F)c1cc(-c2ccco2)nc(NCCc2ccccc2)n1` the figure was 106%; with `O=C(CSc1nc(=O)[nH]c2c1CCCC2)Nc1ccc(F)cc1F`, 106%; with `COc1ccccc1-c1cc(N)n(S(=O)(=O)c2ccc(F)c(C)c2)n1`, 100%.
As for `C=CCN1C2CCCC1CC(NC(=O)Nc1cccc(C(C)=O)c1)C2` (stereo not given), the binding response (% of DMSO) is 104%.
Consider `COc1ccc(C(=O)COc2ccc3ccc(=O)oc3c2)c(OC)c1`, for which the binding response (% of DMSO) is 104%.
Consider `CCOc1cc(S(=O)(=O)Nc2ccc(Cl)cn2)ccc1F`, for which the binding response (% of DMSO) was 112%.
Turning to `CC1C(=O)N2CCCc3cc(S(=O)(=O)N4CCC(C(N)=O)CC4)cc1c32` (stereo not given), the binding response (% of DMSO) was 104%.
On to `Cc1ccc(C)c(N2CCN(C(=O)Cc3cn(C)c4ccccc34)CC2)c1`, for which the binding response (% of DMSO) is 104%.
For `Cc1ccc(NC(=O)COc2ccc3c(c2)OCO3)c(Cl)c1`, the binding response (% of DMSO) was 98.1%.
